Assay results published in PubChem BioAssay AID1159580 (chemical genetic matrix, 2015).
Values joined by “and” are separate entries in the source; they are usually repeats but may differ in a detail not shown here. Identical values can stand only once. In all, about 5,500 compounds went through this assay and about 2,000 (36%) were called active. Inconclusive results (about 18%) are left out. No stated cut-off is given here; in the data, active means normalized growth mostly below about 0.91 (no sharp cut-off); inconclusive means no clear call, values can overlap the other calls; inactive means mostly above about 0.92. The list shows a part of the results.

Assay: chemical genetic growth profiling, strain panel (AID 1159580);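 further: tested at 20 µM; growth read once vehicle control cultures reached saturation at 30 °C; 1 = growth at the plate median or of vehicle wells; lower values mean less growth of the strain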
Details: S. cerevisiae deletion strains, growth OD

Measured: normalized growth

Nc1c2c(nc3ccccc13)CCCC2O (stereo not drawn)
inactive: locus YAL021C, strain ccr4, active compounds read low 1.01 | locus YAL026C, strain drs2, active compounds read low 1.01 | locus YAL030W, strain snc1, active compounds read low 1.01 | locus YAL040C, strain CLN3, active compounds read low 1.05 | locus YBL061C, strain skt5, active compounds read low 1.01 | locus YBR009C, strain hhf1, active compounds read low 1 | locus YBR021W, strain FUR4, active compounds read low 0.94 | locus YBR023C, strain chs3, active compounds read low 1.01 | locus YBR171W, strain sec66, active compounds read low 1 | locus YBR229C, strain ROT2, active compounds read low 1.01 | locus YBR231C, strain swc5, active compounds read low 0.998 | locus YBR279W, strain paf1, active compounds read low 1.02 | locus YCL011C, strain gbp2, active compounds read low 1.01 | locus YCL016C, strain dcc1, active compounds read low 1 | locus YCL029C, strain bik1, active compounds read low 0.974 | locus YCL061C, strain MRC1 (second series), active compounds read low 1.01 | locus YCL061C, strain MRC1, active compounds read low 1.03 | locus YCL069W, strain vba3, active compounds read low 1.01 | locus YCR088W, strain abp1, active compounds read low 1 | locus YDL005C, strain med2, active compounds read low 1 | locus YDL035C, strain GPR1, active compounds read low 0.994 | locus YDL040C, strain nat1, active compounds read low 1.01 | locus YDL074C, strain BRE1, active compounds read low 1.04 | locus YDL101C, strain DUN1, active compounds read low 1.01 | locus YDL134C, strain PPH21, active compounds read low 1.01 | locus YDL185W, strain tfp1, active compounds read low 0.964 | locus YDL192W, strain arf1, active compounds read low 0.987 | locus YDR001C, strain nth1, active compounds read low 1.01 | locus YDR069C, strain doa4, active compounds read low 1 | locus YDR101C, strain arx1, active compounds read low 0.995 | locus YDR137W, strain rgp1, active compounds read low 1.01 | locus YDR159W, strain sac3, active compounds read low 0.997 | locus YDR162C, strain NBP2, active compounds read low 0.985 | locus YDR195W, strain ref2 0.917 | locus YDR297W, strain sur2, active compounds read low 1.01 | locus YDR318W, strain mcm21, active compounds read low 0.982 | locus YDR334W, strain swr1, active compounds read low 1.01 | locus YDR335W, strain msn5, active compounds read low 1.01 | locus YDR363W, strain ESC2, active compounds read low 1 | locus YDR388W, active compounds read low 0.985 | locus YDR392W, strain spt3, active compounds read low 0.902 | locus YDR502C, strain sam2, active compounds read low 0.998 | locus YEL003W, strain gim4, active compounds read low 1.01 | locus YEL037C, strain rad23, active compounds read low 1.01 | locus YEL061C, strain CIN8 (second series), active compounds read low 1.01 | locus YEL061C, strain CIN8, active compounds read low 1.03 | locus YER002W, strain NOP16, active compounds read low 1.01 | locus YER015W, strain faa2, active compounds read low 1 | locus YER016W, strain bim1, active compounds read low 0.991 | locus YER110C, active compounds read low 0.981 | locus YER111C, strain swi4, active compounds read low 1 | locus YER155C, strain BEM2 (second series), active compounds read low 1 | locus YER155C, strain BEM2, active compounds read low 0.994 | locus YER167W, strain BCK2, active compounds read low 1 | locus YFR010W, strain ubp6, active compounds read low 1 | locus YGL078C, strain dbp3, active compounds read low 0.992 | locus YGL086W, strain mad1, active compounds read low 1.01 | locus YGL167C, strain pmr1, active compounds read low 1 | locus YGL173C, strain kem1, active compounds read low 1.01 | locus YGL227W, strain vid30, active compounds read low 0.995 | locus YGL240W, strain doc1, active compounds read low 0.987 | locus YGL248W, strain PDE1, active compounds read low 1.02 | locus YGL253W, strain hxk2, active compounds read low 1 | locus YGR078C, strain PAC10, active compounds read low 1.03 | locus YGR135W, strain pre9, active compounds read low 0.979 | locus YGR229C, strain SMI1, active compounds read low 1.02 | locus YGR252W, strain gcn5, active compounds read low 0.998 | locus YHR013C, strain ard1, active compounds read low 0.945 | locus YHR027C, strain rpn1, active compounds read low 1.01 | locus YHR030C, strain SLT2, active compounds read low 0.993 and 0.981 | locus YHR079C, strain IRE1 (second series), active compounds read low 0.976 | locus YHR079C, strain IRE1, active compounds read low 0.983 | locus YHR094C, strain hxt1, active compounds read low 0.992 | locus YHR129C, strain ARP1, active compounds read low 1 | locus YHR142W, strain chs7, active compounds read low 1.03 | locus YHR200W, strain rpn10, active compounds read low 0.973 | locus YIL066C, strain RNR3, active compounds read low 1.02 | locus YIL073C, strain SPO22, active compounds read low 0.912 | locus YIL125W, strain kgd1, active compounds read low 0.996 | locus YIR030C, strain dcg1, active compounds read low 0.979 | locus YJL092W, strain hpr5, active compounds read low 1.03 | locus YJL095W, strain BCK1 (second series), active compounds read low 1.01 | locus YJL095W, strain BCK1, active compounds read low 1.05 and 0.988 | locus YJL115W, strain asf1, active compounds read low 1 | locus YJL129C, strain trk1, active compounds read low 1.05 | locus YJL134W, strain LCB3, active compounds read low 0.996 | locus YJL154C, strain vps35, active compounds read low 1.01 | locus YJL164C, strain tpk1, active compounds read low 1.02 | locus YJL166W, strain qcr8, active compounds read low 1.01 | locus YJL168C, strain set2, active compounds read low 0.991 | locus YJL187C, strain SWE1 (second series), active compounds read low 1.03 | locus YJL187C, strain SWE1, active compounds read low 1.02 | locus YJR043C, strain POL32, active compounds read low 1.02
